Sampled rows, rich in hits. Any-hit rate of the full collection: about 1.8%.
GLP-1R inv ag: inverse agonists of human GLP-1 receptor. Potency, µM (titrated, usually from 38.3 µM), for the others: at the highest dose activity change, negative = inhibition, usual class: inhibitors. AID 624417. HEK293 GLP-1R CRE-luciferase, luminescence, 24 h; GLP-1R form is constitutively active. 410,000 compounds, 1.6% hits. P43220; note: % is set by controls: 0 for no effect and ±100 for the full control effect; nearly all actives have a fitted effect of over 55% in size
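qHTS in 1536-well format: reporter HEK293 cells expressing constitutive GLP-1R activity in DMEM + 10% Nu serum, 24 hr with compounds at 37 deg C, luminescence read after 12 min with detection reagent.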
GLP-1R agonist: GLP-1 receptor (human) agonism | HEK293 GLP-1R CRE-luciferase, luminescence, 4-6 h; cells express a hypersensitive GLP-1R form | 380,000 compounds, 0.007% hits | P43220 | Potency, µM (top dose mostly 45.6 µM), without a hit: at the top dose activation, hits mostly activators; note: % of control where 0% means no effect
KAT2A inh: inhibitors of human GCN5L2 histone acetyltransferase; Q92830; GCN5L2 HAT assay, ThioGlo1 CoA-SH fluorescence; Potency, µM (doses to about 58.9 µM), for the others: at the top dose activity change, negative = inhibition, actives largely listed as inhibitors; 390,000 compounds, 0.21% hits; AID 504327; note: % is set by controls: 0 for no effect and ±100 for the full control effect
Target sequence (Q92830 whole entry, looked up): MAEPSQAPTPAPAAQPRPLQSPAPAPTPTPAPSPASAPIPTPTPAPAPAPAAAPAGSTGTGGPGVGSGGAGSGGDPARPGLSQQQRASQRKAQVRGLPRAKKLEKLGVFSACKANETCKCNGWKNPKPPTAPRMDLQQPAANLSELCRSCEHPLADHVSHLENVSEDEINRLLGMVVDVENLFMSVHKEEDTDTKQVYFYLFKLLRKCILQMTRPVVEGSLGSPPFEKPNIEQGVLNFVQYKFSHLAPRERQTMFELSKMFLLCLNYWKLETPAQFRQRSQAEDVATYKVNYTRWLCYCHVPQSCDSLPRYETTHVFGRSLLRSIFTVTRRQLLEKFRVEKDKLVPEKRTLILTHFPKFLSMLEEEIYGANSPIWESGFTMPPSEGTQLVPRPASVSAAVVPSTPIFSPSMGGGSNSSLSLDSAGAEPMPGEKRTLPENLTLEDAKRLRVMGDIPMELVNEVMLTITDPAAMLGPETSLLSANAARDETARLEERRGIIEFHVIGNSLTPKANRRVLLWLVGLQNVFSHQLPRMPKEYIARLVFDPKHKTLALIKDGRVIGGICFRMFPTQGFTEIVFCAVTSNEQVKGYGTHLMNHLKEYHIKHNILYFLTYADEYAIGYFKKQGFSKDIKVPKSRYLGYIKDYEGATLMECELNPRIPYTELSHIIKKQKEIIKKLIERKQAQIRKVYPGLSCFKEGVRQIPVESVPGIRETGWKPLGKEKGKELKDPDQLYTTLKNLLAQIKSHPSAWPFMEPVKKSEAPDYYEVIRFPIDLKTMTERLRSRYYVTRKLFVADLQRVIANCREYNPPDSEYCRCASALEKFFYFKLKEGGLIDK
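Enzyme at 20nM final was mixed with library compounds for 15 min at room temperature. Peptide H3(1-25) at 75uM, acetyl-CoA at 70uM and ThioGlo1 at 50uM were then added. Plates were read immediately and after 20 min (Ex340nm/Em540nm).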
RGS4 inhibitor: human RGS4 inhibition | Transcreener GDP fluorescence polarization, RGS4-accelerated GTP hydrolysis | Potency, µM (titrated, usually from 114 µM), inactives show top-dose activity change, negative = inhibition, most hits filed as inhibitors | 390,000 compounds, 0.039% hits | AID 504845; note: % is set by controls: 0 for no effect and ±100 for the full control effect; nearly all actives have a fitted effect of over 75% in size
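MLSMR compounds (23 nl, pin-transferred) preincubated 10 min at room temperature with a 500nM (2x) first reagent, then RGS4 at 900nM (2x) plus Transcreener GDP mix added; fluorescence polarization (620/688 nm) read before and after 90 min at 30 °C.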
PTHR1 agonist: activates the human parathyroid hormone receptor PTHR1; Q03431; HEK293 GP2 PTHR1 cells, GloSensor cAMP luminescence, 1 h; Potency, µM (series often up to 115 µM), inactives show top-dose activation, usual class: activators; 410,000 compounds, 0.075% hits; AID 743266; note: nearly all actives have a fitted effect of over 55% in size
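HEK-293-derived GP2 cells expressing PTHR1 and a GloSensor cAMP reporter, 3,000/well, plated overnight, given luciferin plus IBMX (each 0.5 mM as added) for 1 h at 37 °C, then compound for 1 h at 37 °C. Luminescence was read after 15 min at room temperature.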
HEK293 tox: cytotoxic in the GLP-1 receptor inverse agonist counter-screen. HEK293 cAMP-luciferase reporter cells, luminescence, 24 h. 410,000 compounds, 0.13% hits. Potency, µM (titrated, usually from 38.3 µM), inactives show at the top dose activity change, negative = inhibition, usual class: inhibitors. AID 624418;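 note: loss of luciferase light is scored as toxicity; % is set by controls: 0 for no effect and ±100 for the full control effect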
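Quantitative HTS format, 1536 wells, 200 cells/uL seeded. Compounds: 23 nL, 24 h, 37 °C. Detection: luciferase reagent, luminescence at 12 min RT; decreased signal taken as cytotoxic.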
* hit, by the source's call; i = inactive; ? = inconclusive; nt = not tested or not shown; [ ] = remark or other dose. Calls come from the whole dose curve; as a rule, active = well fitted curve in the direction sought with a large enough effect; inconclusive = small, poorly fitted or top-dose-only effect, or another doubt; inactive = no such curve, though single readings can be large; an effect the other way counts as inactive or inconclusive. Potency is the fitted concentration of half-maximal effect.

SMILES | GLP-1R inv ag | GLP-1R agonist | KAT2A inh | RGS4 inhibitor | PTHR1 agonist | HEK293 tox
COc1ccc(-c2[nH]c(-c3ccc4c(c3)OCO4)nc2-c2ccccc2)cc1 | 1.78µM* | -9.8% | -6.8% | ? | -37.8% | ?
CCN1CCN(c2cc(C)c3cc(NC(=S)N4CCN(c5ccccc5)CC4)ccc3n2)CC1 | 1.26µM* | 8.4% | -2.8% | -4.8% | i | 20.3%
Cc1c(N=C/C=C2/N(C)c3ccccc3C2(C)C)c(=O)n(-c2ccccc2)n1C | ? | ? | -3.2% | -4.8% | -40.0% | ?
Cc1ncoc1C(=O)N1CCc2c([nH]c3ccccc23)C1C1CCCCC1 (stereo not given) | 10µM* | -9.8% | -14.1% | 21.4% | -21.8% | 66.6%
CCCCCCC(O)C/C=C\CCCCCCCC(=O)O (stereo not given) | nt | 1.0% | nt | nt | nt | nt
COc1cc(C(=O)NCCOc2cc(C)ccc2C(C)C)cc(OC)c1OC | 3.55µM* | 25.8% | -29.7% | -10.6%[56.9 µM] | -32.0% | -12.2%
CC(C)(C)c1ccc(OCC(=O)NNC(=O)C2CCCO2)cc1 (stereo not given) | -12.8% | 2.6% | -8.2% | -21.2% | -1.4% | 0.1%
O=C(COc1cccc(C(F)(F)F)c1)Nc1ccccc1N1CCCCC1 | 7.4% | -17.0% | -5.5% | -0.8% | -11.5% | -4.0%
N#CC(C#N)=Cc1cn(-c2ncc(C(F)(F)F)cc2Cl)c2ccccc12 | 7.94µM* | -1.7% | -3.2% | -42.3% | i | -8.7%
CC(C)(C)C(=O)Nc1cccc(C(=O)OCc2cc(=O)n3nc(C4CCCCC4)sc3n2)c1 | 0.0% | nt | 20.7% | -14.1% | -16.8% | -0.2%
O=C(Nc1ccc(F)cc1F)N1CCN(c2ncccn2)CC1 | -5.0% | 7.9% | 3.8% | 19.4% | -25.3% | 5.3%
CC(C)(C)c1ccc(S(=O)(=O)N2CCC(O)(c3ccc(Cl)cc3)CC2)cc1 | 7.08µM* | 2.2% | -1.6% | -27.7% | -40.9% | -13.2%
C/C(=N\NC(=O)c1ccco1)c1ccc(-c2ccccc2)cc1 | 2.1% | 9.7% | -8.5% | 0.7% | -15.5% | 3.2%
C=C(CC1([C@@H](NP(=O)(c2ccccc2)c2ccccc2)[C@H]2C[C@@H]2CCCC)CC1)c1ccccc1 | 2.51µM* | 1.5% | -16.4% | -15.5% | -68.1% | 8.9%
COc1ccc(Cl)cc1NC(=O)CC1CCCC1 | ? | 7.9% | -2.7% | 25.8% | i | 10.0%
CCC1([N+](=O)[O-])COC(C=Cc2ccccc2)OC1 (stereo not given) | ? | 11.4% | nt | 14.1% | i | -3.5%
CC1=C(C#N)C(C)(C)C(C#N)=C(C)N1 | 9.1% | -2.1% | nt | nt | i | 5.0%
O=C(Nc1nc(-c2cccc([N+](=O)[O-])c2)cs1)C(c1ccccc1)c1ccccc1 | 1.58µM* | -19.7% | -26.3% | 18.0% | -2.4%[57.5 µM] | 49.7%
Brc1ccc(N/N=C(/N=Nc2nn[nH]n2)c2ccccc2)cc1 | 1.26µM* | 8.6% | ? | -12.6% | -44.6% | ?
O=C1CC(=C(c2ccccc2)c2ccccc2)C(=O)N1CCCCN1CCN(c2ccccc2)CC1 | 1.26µM* | -1.2% | -4.6% | -34.6% | i | ?
O=C(Nc1ccc(Cl)cc1)NC1CCCCC1 | -1.6% | 3.6% | -2.8% | 33.8% | -20.5% | 3.4%
c1ccc2cc(C3OCC4(CCCC4)CO3)ccc2c1 | 3.1% | 5.4% | nt | nt | -35.4% | 5.3%
CSCCC(NS(=O)(=O)c1cccc(C(F)(F)F)c1)C(=O)Nc1ccccc1N1CCCC1 (stereo not given) | 10µM* | -15.7% | -9.0% | -3.6% | -44.2% | -15.6%
CCn1nc(-c2ccc(C)cc2)nc2c(=O)n(C)c(=O)nc1-2 | nt | nt | nt | -31.7% | nt | nt
CC12CCC=CC1=C(C=O)C1C2CCC2(C)C(O)CCC12 (stereo not given) | 11.2µM* | 7.9% | nt | 2.8% | -11.1% | ?
SMILES | GLP-1R inv ag | GLP-1R agonist | KAT2A inh | RGS4 inhibitor | PTHR1 agonist | HEK293 tox
CCC(=O)N[C@@H]1CCc2cccc(OC)c2C1 | nt | nt | -29.3% | 468.3%[56.9 µM] | nt | nt
O=C1CS(=O)(=O)N(Cc2cccc(F)c2)c2ccc(Br)cc21 | 10µM* | -2.8% | -27.7% | -10.3% | -35.9% | -5.5%
CN(CC(=O)Nc1cccc(F)c1)CC(=O)Nc1cccc(S(=O)(=O)N2CCCCC2)c1 | 7.94µM* | -1.4% | -11.8% | -9.4% | -32.8% | -24.0%
Cc1ccccc1NCC(=O)N/N=C/c1c(C)c(C(=O)c2ccc(Cl)cc2)n2ccccc12 | -2.5% | -9.1% | -8.6% | -5.5% | i | -8.9%
CCn1nc(C)c(CN2CCc3c([nH]c4ccccc34)C2C(C)(C)C)c1C (stereo not given) | 7.08µM* | 5.0% | -11.9% | -1.8% | i | -0.1%
CCOC(=O)C(=CNNc1cccc(Cl)c1)C(=O)OCC | 5.01µM* | -2.7% | -9.3% | -46.3% | -17.0% | -3.4%
Cn1c(=O)c2c(SCC(=O)Nc3nccs3)nc(C3CC3)nc2n(C)c1=O | 18.8% | 0.9% | -3.2% | -4.4% | -12.3% | -1.5%
Cn1cc(CN2CCCC(C(=O)Nc3cccc(-c4cc5ccccc5[nH]4)c3)C2)cn1 (stereo not given) | ? | -3.1% | -6.1% | -7.7% | i | ?
CC[C@H](C)[C@H](NC(=O)[C@H](CC(C)C)NC(=O)[C@@H](N)CO)C(=O)NCC(=O)N[C@@H](CCCN=C(N)N)C(=O)N[C@@H](CC(C)C)C(=O)O | nt | nt | -6.6% | nt | nt | nt
COc1ccc(OC)c(NC(=O)c2cccc(S(=O)(=O)N(Cc3ccccc3)c3ccccc3OC)c2)c1 | -45.9% | -5.8% | -7.3% | 18.9% | i | -9.6%
COc1ccc(C(=O)NC2CC2)cc1OC1CCN(Cc2ccc(F)cc2Cl)CC1 | 10µM* | -4.7% | nt | -32.6% | i | ?
Cc1ccc(/C=C/C(O)=C2/C(=O)N(C)C3(C)CC2c2ccccc2O3)cc1 (stereo not given) | 2.24µM* | -6.5% | -11.0% | 4.8% | -25.6% | 1.1%
CCNC(=O)N(C)C[C@H]1N[C@@](CC)(C(=O)OC)[C@H]2C(=O)N(C)C(=O)[C@@H]12 | 12.6% | 1.6% | -8.1% | -23.6% | -11.9% | -2.5%
O=C(c1ccccc1)C(Nc1cccc([N+](=O)[O-])c1)c1ccccc1 (stereo not given) | 7.94µM* | 20.6% | nt | -23.5% | -16.1% | -1.9%
O=C(O)C1CC(Br)C(Br)CC1C(=O)O (stereo not given) | -2.4% | -3.8% | nt | nt | i | 2.4%

Assay outcomes as filed in PubChem.
